The record followed here is PubChem BioAssay (NCI).

What all share (assay): NCI-60 one-dose screen, 48 h (100 = growth as untreated, 0 = no growth, -100 = all killed)
Conditions in all cases: 10 µM

The subject of experiment [1] is HCT-15 colon.
For experiment [2], the system named is HT29 colon.
Experiment [3] relates to SNB-19 CNS.
The subject of experiment [4] is U251 CNS.
In experiment [5] the test system is PC-3 prostate.
The test system of experiment [6] is SK-MEL-5 melanoma.
Experiment [7] concerns UACC-62 melanoma.
The test system of experiment [8] is LOX IMVI melanoma.
Experiment [9] concerns SK-MEL-28 melanoma.
For experiment [10], the system named is SK-MEL-2 melanoma.
The subject of experiment [11] is SN12C renal.
Experiment [12] has as its system UO-31 renal.
The subject of experiment [13] is TK-10 renal.
The test system of experiment [14] is ACHN renal.
Experiment [15] concerns CAKI-1 renal.
The test system of experiment [16] is A498 renal.
The test system of experiment [17] is CCRF-CEM leukemia.
For experiment [18], the system named is MOLT-4 leukemia.
Experiment [19] deals with EKVX NSCLC.

Molecules are shown by their SMILES. Compounds without any hit were thinned out: in the full panel of roughly 83,000, 20% have a hit.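 Treatment: one concentration, 48 hours, 96-well format. Scoring: percent growth, with anything below 10 considered active.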 Values without a mark were called inactive. Calls of active or inactive are those of the source.

`O=C(NC1CCCC1)c1ccc(N2CCC(NCc3cccc(C(F)(F)F)c3)CC2)cc1`: the growth was 77.8% in [1]; 36.7% in experiment [2]; 105% in experiment [3]; 82.9% in experiment [4]; 83.3% in experiment [5]; 79.5% in [6]. The growth was 104% in experiment [7]; 89.7% in experiment [8]; 108% in [9]; 108% in experiment [10]; 94.2% in experiment [11]; 62.3% in [12]. Further, the growth in [13] is 101%; in experiment [14], 97.9%; in experiment [15], 101%; in [16] it was 92.1%; in experiment [17] it was 75.7%; in experiment [18], 70.2%.
Take `O=C(NC1CCN(Cc2ccccc2)CC1)c1cc(-c2ccncc2)nc2ccc(Cl)cc12`: the growth in experiment [1] was 24.2%; in [2], 19.9%; in experiment [3], 24.8%; in experiment [4], 7.4% (active); in experiment [5] it was 33.9%; in experiment [7], 7.85% (active). For the same compound, the growth was 15.3% in experiment [8]; 46.5% in experiment [9]; 44.1% in [10]; 27.3% in experiment [11]; 11.9% in experiment [12]; 61.4% in experiment [13]. Further, the growth in experiment [14] was 19.9%; in experiment [15] it was 13.4%; in experiment [16], 11%; in [17], 2.77% (active).
For the compound `O=C(/C=C/c1ccc(Cl)cc1)c1ccc(Br)cc1`, the growth in experiment [1] is 90.4%; in experiment [2] it was 73.7%; in experiment [3], 99%; in experiment [4], 89.4%; in experiment [5] it was 97.4%; in experiment [6], 105%. The growth is 92.6% in experiment [7]; 83.4% in experiment [8]; 96.5% in experiment [9]; 104% in experiment [10]; 97.2% in experiment [19]; 90% in experiment [12]. Further, the growth was 81.2% in [13]; 104% in experiment [14]; 101% in experiment [15]; -44.1% (active) in experiment [16]; 110% in experiment [17]; 97.7% in experiment [18].
On to `COc1ccc(-c2nc(-c3ccccc3)c(-c3ccccc3)[nH]2)cc1OC1CCCC1`, for which the growth is 19.8% in experiment [1]; 35.5% in experiment [2]; 66.4% in [3]; 39.1% in [4]; 50.1% in experiment [5]; 67.7% in experiment [6]. The growth was 57% in experiment [7]; 24.3% in experiment [8]; 79.4% in experiment [9]; 66.2% in experiment [10]; 62.5% in [11]; 67.4% in [12]. Besides, the growth in [13] was 88.4%; in experiment [14], 54.4%; in [15], 71%; in experiment [16] it was -9.35% (active); in experiment [17] it was 50.7%; in experiment [18], 40.8%.
Consider `COc1cc(C2C=C(c3ccc(Cl)c(Cl)c3)N=C3SC(C)=CN32)cc(OC)c1OC` (stereo not given), for which the growth in [1] is 64.8%; in [2], 53.1%; in [3], 79.5%; in [4], 51.2%; in experiment [5], 59.2%; in [6], 83.9%. Further, the growth in experiment [7] was 85.8%; in experiment [8] it was 41.3%; in experiment [9] it was 102%; in experiment [10], 83.4%; in [11], 92.3%; in [12], 55.2%. For the same compound, the growth was 94.7% in experiment [13]; 90.3% in experiment [14]; 67.3% in experiment [15]; 36.7% in [17]; 46.2% in experiment [18].
On to `O=C(O)CNS(=O)(=O)c1ccc(OCCOc2ccc(S(=O)(=O)NCC(=O)O)cc2)cc1`, for which the growth in experiment [1] was 96%; in experiment [2] it was 98%; in experiment [3], 106%; in [5] it was 96.5%; in experiment [6], 97.4%; in experiment [7], 102%. For the same compound, the growth in [8] is 96.8%; in [9] it was 106%; in experiment [10], 98.5%; in experiment [19] it was 102%; in experiment [12] it was 85.7%; in [13], 92.7%. The growth in [14] was 102%; in [15], 99.5%; in [17] it was 112%.
With `O=C(NCCc1nccs1)c1cnc2c(S)cccc2c1`, the growth is 17.6% in experiment [1]; 20.4% in experiment [2]; 28.5% in [3]; 12.8% in experiment [4]; 34.2% in experiment [5]; -22.1% (active) in experiment [6]. Besides, the growth in experiment [7] was -6.53% (active); in [8], 2.38% (active); in experiment [9], 30.5%; in [10], 22.6%; in experiment [19] it was 16.3%; in [12], 12.9%. Further, the growth was 38.5% in experiment [13]; 29% in [14]; 19% in experiment [15]; -2.06% (active) in [16]; 15.4% in experiment [17].
`CCN(CC)CC(O)CNc1ccnc2cc(Cl)c(Cl)cc12` (stereo not given): the growth in experiment [1] was 69.5%; in experiment [2] it was 77.6%; in experiment [3], 110%; in [4] it was 75.4%; in experiment [5], 80%; in experiment [6] it was 84.7%. Moreover, the growth in [7] is 92.8%; in experiment [8] it was 73.9%; in [9] it was 97.6%; in [10], 108%; in experiment [19] it was 92%; in experiment [11] it was 79%. Besides, the growth is 53.7% in [12]; 95.2% in experiment [13]; 98.4% in [14]; 80.7% in [15]; 98.7% in [16]; 94.9% in [17]. In addition, in experiment [18], the growth is 82.3%.
As for `Cc1ccccc1C1=N[C@@H](Cc2ccccc2)C(=O)c2c(nc3ccccn23)N1`, the growth in experiment [1] is 100%; in [2], 115%; in [4], 100%; in [5] it was 89.4%; in experiment [6], 103%; in experiment [7] it was 103%. Moreover, the growth is 91.7% in [8]; 113% in experiment [9]; 115% in [10]; 107% in experiment [11]; 80.6% in [12]; 138% in experiment [13]. In addition, the growth in experiment [14] was 94.5%; in experiment [15] it was 88.9%; in experiment [16], 98.2%; in [17], 105%; in [18], 111%.
